Rows were chosen to be rich in hits. Some 1.6% of all compounds tested hit in one or more screens of this group.
KCNQ2 pot = potentiators of rat KCNQ2 potassium channel. Potassium voltage-gated channel subfamily KQT member 2 (Rattus norvegicus), O88943. CHO-K1 KCNQ2, FluxOR thallium flux fluorescence; active compounds read high. B-score at 10 µM. 310,000 tested, 0.54% active;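 active = fluorescence ratio B-score at least 3 SD of library B-scores, with initial fluorescence B-score within 3 of them, cut at about 5.3 in these data; same plate scores as AID 2156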;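 note: B-score of peak minus minimum over baseline fluorescence ratio after K+ and Tl+ stimulus; positive B-score means potentiation of KCNQ2 with more thallium influx and brighter signal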
Target sequence (O88943 whole entry, looked up): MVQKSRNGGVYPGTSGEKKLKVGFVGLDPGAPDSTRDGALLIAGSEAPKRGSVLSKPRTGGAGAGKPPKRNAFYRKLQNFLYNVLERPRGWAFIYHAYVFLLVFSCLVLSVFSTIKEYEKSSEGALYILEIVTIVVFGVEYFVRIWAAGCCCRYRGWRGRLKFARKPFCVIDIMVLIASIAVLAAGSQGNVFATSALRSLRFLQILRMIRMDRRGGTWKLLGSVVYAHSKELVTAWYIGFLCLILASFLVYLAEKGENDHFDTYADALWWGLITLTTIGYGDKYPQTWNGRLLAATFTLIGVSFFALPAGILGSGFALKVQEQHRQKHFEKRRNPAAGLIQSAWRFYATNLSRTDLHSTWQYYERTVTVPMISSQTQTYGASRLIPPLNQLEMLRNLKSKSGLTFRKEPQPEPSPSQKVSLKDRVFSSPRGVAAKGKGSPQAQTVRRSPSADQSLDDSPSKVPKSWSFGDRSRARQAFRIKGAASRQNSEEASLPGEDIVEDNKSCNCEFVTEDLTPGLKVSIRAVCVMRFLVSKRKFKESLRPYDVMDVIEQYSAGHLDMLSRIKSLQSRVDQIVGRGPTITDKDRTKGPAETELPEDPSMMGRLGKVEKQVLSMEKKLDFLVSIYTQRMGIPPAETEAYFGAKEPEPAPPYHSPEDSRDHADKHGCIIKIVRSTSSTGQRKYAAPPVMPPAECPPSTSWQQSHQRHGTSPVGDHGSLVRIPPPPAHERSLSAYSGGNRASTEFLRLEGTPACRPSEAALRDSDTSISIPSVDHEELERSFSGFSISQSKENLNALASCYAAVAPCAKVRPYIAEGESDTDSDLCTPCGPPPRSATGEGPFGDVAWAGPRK
KCNQ2 inh = rat KCNQ2 potassium channel inhibitors, primary screen, cell-based, CHO-K1, FluxOR thallium flux, B-score; B-score at 10 µM; 310,000 tested, 1.1% active; Potassium voltage-gated channel subfamily KQT member 2 (Rattus norvegicus), O88943; 20 min; active compounds read low;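 active = fluorescence ratio B-score at most minus 3 library SDs, with starting brightness B-score within 2 library SDs, cut at about -5.5 in these data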
Kir21 confirm = mouse Kir2.1 channel blockers, retest, confirmation, cell-based, FluxOR thallium flux, duplicate | shares compounds with KCNQ2 pot | Kir2.1-expressing cells, FluxOR thallium flux fluorescence; active compounds read low | Tl flux remaining, % of negative control (active compounds read low), % at 10 µM | 2,300 tested, 41% active | AID 2032, 2009;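 active = Primary-screen hit whose thallium flux fell at least 3 control SD below untreated wells in both duplicates, with normal baseline fluorescence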
HEK293 ctr = counter-screen for Kir2.1 inhibitors: effect in parental HEK293 cells. shares compounds with KCNQ2 pot. FluxOR thallium flux fluorescence; 0% = unstimulated blank wells. FluxOR signal as % of negative control (100 = no effect), % at 10 µM. 2,300 tested, 19% active;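 active = dye signal at least 3 control SD above or below untreated wells in both duplicates, raw fluorescence within 3, either direction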;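 note: percent is based on the flux ratio of peak minus minimum fluorescence over baseline F0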
CHO-K1 Tl ctr = nonspecific thallium flux increase in parental CHO-K1, confirmation, counter-screen for KCNQ2 potentiator project, cell-based, FluxOR thallium flux, duplicate | shares compounds with KCNQ2 pot | parental CHO-K1 cells, FluxOR thallium flux fluorescence; zero = vehicle mean+3SD, 100% = vehicle-minus-blank window | activity increase over 3SD of controls, % at 10 µM | 1,200 tested, 43% active;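 active = signal rise of at least 3 SD above the untreated control mean, in both duplicate wells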;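 note: counter screen of KCNQ2 potentiator hits so any rise reflects channel-independent effects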
KCNQ1 pot spec = human KCNQ1 channel potentiation off-target, confirmation, selectivity assay for KCNQ2 potentiator project, cell-based, CHO, FluxOR thallium flux; shares compounds with KCNQ2 pot; CHO KCNQ1 stable, FluxOR thallium flux fluorescence; beyond 3SD, as % of vehicle-control signal; activation over 3SD threshold, % at 10 µM; 1,200 tested, 28% active; AID 2283, 2010;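 active = fluorescence ratio rise of at least 3 SD of vehicle wells above their mean, in both replicate wells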
KCNQ2 pot confirm = rat KCNQ2 channel potentiators, confirmation, cell-based, CHO, FluxOR thallium flux, duplicate; CHO-KCNQ2 cells, FluxOR thallium flux fluorescence; potentiation, less the hit threshold, % at 10 µM; shares compounds with KCNQ2 pot; 1,200 tested, 68% active;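 active = fluorescence ratio rising 3 SD or more over the vehicle control mean in both replicates, plus primary screen hit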;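 note: peak minus minimum thallium fluorescence divided by baseline after K/Tl stimulus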
Kir2-1 sel = mouse Kir2.1 channel activation off-target, confirmation, selectivity assay for KCNQ2 potentiator project, cell-based, HEK293, FluxOR thallium flux | shares compounds with KCNQ2 pot | HEK293 Kir2.1, FluxOR thallium flux fluorescence | activity over 3SD threshold, % at 10 µM | 1,200 tested, 2% active;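 active = fluorescence ratio rise of at least 3 SD above the vehicle-control mean, seen in both replicates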
KCNQ2 W236L MoA = potentiators of retigabine-insensitive KCNQ2 W236L, mechanism study for KCNQ2 potentiator project, cell-based, rat KCNQ2 W236L, CHO, automated patch clamp; 940 tested, 10% active; automated patch clamp current; current increase over 3SD of negative controls (%), active compounds read high, % at 25 µM; shares compounds with KCNQ2 pot; AID 2558, 2010;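 active = current increase at least 3 SD of the untreated controls above them in both duplicate recordings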
Each line names hits and unclear results; the compound was inactive in the other large screens (follow-up assays come after a bar, where shown).

CCOc1ccc(OCCC(=O)N(CC)CC(=O)Nc2ccccc2C(F)(F)F)cc1	none (no result: KCNQ2 pot)
Cc1onc(-c2ccccc2)c1C(=O)N(Cc1ccco1)Cc1cccs1	none
Oc1ccc(COCc2ccccc2)c2cccnc12	KCNQ2 pot 5.9 | Kir21 confirm inactive | HEK293 ctr inactive | CHO-K1 Tl ctr 15 | KCNQ1 pot spec inactive | KCNQ2 pot confirm 1.0 | Kir2-1 sel inactive | KCNQ2 W236L MoA inactive
COc1ccccc1CNCc1ccc(OC)c2ccccc12	none | Kir21 confirm 36% | HEK293 ctr inactive
O=c1c2cc(Cl)ccc2nc(-c2ccc([N+](=O)[O-])cc2)n1O	KCNQ2 pot 9.7 | Kir21 confirm inactive | HEK293 ctr 308% | CHO-K1 Tl ctr inactive | KCNQ1 pot spec inactive | KCNQ2 pot confirm 42 | Kir2-1 sel inactive | KCNQ2 W236L MoA inactive
O=c1c2ccccc2nc(-c2ccc(Cl)c(Cl)c2)n1O	KCNQ2 pot 15 | Kir21 confirm inactive | HEK293 ctr 314% | CHO-K1 Tl ctr inactive | KCNQ1 pot spec inactive | KCNQ2 pot confirm 50 | Kir2-1 sel inactive | KCNQ2 W236L MoA inactive
CN(C)CCOCCOc1ccc(Cl)cc1C(C)(C)C	none (no result: KCNQ2 pot) | Kir21 confirm 34% | HEK293 ctr inactive
CCN1CCc2c(C#N)c(NCc3ccccc3)nc(N(CC)CC)c2C1	KCNQ2 pot 9.1 | Kir21 confirm inactive | HEK293 ctr inactive | CHO-K1 Tl ctr inactive | KCNQ1 pot spec inactive | KCNQ2 pot confirm 31 | Kir2-1 sel inactive | KCNQ2 W236L MoA inactive
O=C(Nc1ccc(OCc2ccccc2)cc1)Nc1cccnc1	KCNQ2 pot 7.23 | Kir21 confirm inactive | HEK293 ctr inactive | CHO-K1 Tl ctr inactive | KCNQ1 pot spec 63.7 | KCNQ2 pot confirm 11.3 | Kir2-1 sel inactive | KCNQ2 W236L MoA inactive
CCc1ccccc1NC(=S)N(CCN1CCOCC1)Cc1ccccc1F	none
C=CCN1C(=O)C(C)NC1=S (configuration not stated)	none (no result: KCNQ2 pot)
O=C(COC(=O)C1CC(=O)N(Cc2ccco2)C1)c1ccc(OC(=O)c2ccccc2)cc1 (configuration not stated)	none | Kir21 confirm inactive | HEK293 ctr inactive
Cc1ccc(O)c(C(=O)c2cnc3c(c2)CN(C)C(=O)N3)c1	none
CCOC(=O)NC(=S)Nc1ccc(C(C)(C)C)cc1	KCNQ2 pot 10.2 | Kir21 confirm inactive | HEK293 ctr inactive | CHO-K1 Tl ctr inactive | KCNQ1 pot spec inactive | KCNQ2 pot confirm 26.3 | Kir2-1 sel inactive | KCNQ2 W236L MoA inactive
COc1ccc(C(CCN2CCOCC2)c2c(O)cc(OC)cc2OC)cc1 (configuration not stated)	none
Cc1ccc(C)c2[nH]c(=O)c(CN(Cc3ccco3)C(=S)NCC3CCCO3)cc12 (configuration not stated)	none (no result: KCNQ2 pot)
CCOc1ccccc1N(CC(=O)N1CCCC1)S(C)(=O)=O	none
CC1CCCCN1C(=O)CN1CCC(c2nc3ccc(Cl)cc3[nH]2)CC1 (configuration not stated)	none (no result: KCNQ2 pot)
O=C(Nc1cccc(F)c1)N(Cc1ccc(Cl)cc1)CC(O)C(F)(F)F (configuration not stated)	KCNQ2 pot 6.71 | Kir21 confirm inactive | HEK293 ctr inactive | CHO-K1 Tl ctr inactive | KCNQ1 pot spec 39.8 | KCNQ2 pot confirm 13.7 | Kir2-1 sel inactive | KCNQ2 W236L MoA inactive
CCc1ccc2c(c1)C1(C(=O)N2)N2CCCC2C(C(=O)c2ccc3ccccc3c2)C12C(=O)Nc1ccccc12 (configuration not stated)	none
S=C(Nc1ccc(Oc2ccccc2)cc1)Nc1cccnc1	KCNQ2 pot 17.8 | Kir21 confirm inactive | HEK293 ctr inactive | CHO-K1 Tl ctr 8.9 | KCNQ1 pot spec inactive | KCNQ2 pot confirm 83.0 | Kir2-1 sel inactive | KCNQ2 W236L MoA 4.7%
CC1(c2ccccc2Cl)NC(=O)N(CC(=O)Nc2ccc3c(c2)OCO3)C1=O (configuration not stated)	none
C#CCOc1nc(OCC#C)nc(OCC#C)n1	none (no result: KCNQ2 pot)
Cc1csc2ncnc(N3CCN(C(=S)Nc4ccc(F)cc4F)CC3)c12	none
CN1C(=O)/C(=N\OC(=O)c2cccc3ccccc23)c2ccccc21	KCNQ2 pot 5.4 | Kir21 confirm inactive | HEK293 ctr inactive | CHO-K1 Tl ctr inactive | KCNQ1 pot spec inactive | KCNQ2 pot confirm inactive | Kir2-1 sel inactive
Cc1ccc(S(=O)(=O)c2nc(-c3ccccc3Cl)oc2N(C)C)cc1	none (no result: KCNQ2 pot)
O=C(NCc1ccncc1)C(=O)Nc1nc(C23CC4CC(CC(C4)C2)C3)cs1	none
CCc1cc2ccc(C)c(C)c2nc1SCC(=O)Nc1cc(C)on1	none
COc1ccc(NC(=O)CCCN2C(=O)C(c3ccccc3)Oc3cccnc32)cc1OC (configuration not stated)	none
CCOc1ccc(CNC(=O)C2CCN(c3nn4c(=O)cc(C)nc4s3)CC2)cc1	none (no result: KCNQ2 pot)
Cc1ccc([N+](=O)[O-])c(OCCCN2CCC(Cc3ccccc3)CC2)c1	none (no result: KCNQ2 pot)
O=C(NC(C(=O)N/N=C/c1ccccn1)c1n[nH]c(=O)c2ccccc12)c1ccccc1 (configuration not stated)	none (no result: KCNQ2 pot)
COc1cccc(CNC(=O)CSCc2cnn(-c3ccccc3)c2-n2cccc2)c1OC	none (no result: KCNQ2 pot)
C/C(=N\NC(=S)NCCc1ccccc1)c1ccc(Cl)cc1Cl	KCNQ2 pot 6.2 | Kir21 confirm inactive | HEK293 ctr inactive | CHO-K1 Tl ctr 12 | KCNQ1 pot spec inactive | KCNQ2 pot confirm inactive | Kir2-1 sel inactive
S=C(NCCCN1CCOCC1)N1CCN(c2nc(-c3ccc(Cl)cc3)cs2)CC1	none (no result: KCNQ2 pot)
CC1C(=O)N2CCCc3cc(NC(=O)c4ccccc4F)cc1c32 (configuration not stated)	none
O=C(O)C(Cc1c[nH]c2ccccc12)NS(=O)(=O)c1ccc(Br)cc1 (configuration not stated)	none
Cc1cc(Cl)c(OCCCNCc2ccccc2)c(Br)c1	none (no result: KCNQ2 pot)
O=C(CN=C1NC(=O)C(c2ccccc2)(c2ccccc2)N1)NCc1ccc(F)cc1	none (no result: KCNQ2 pot)
COc1nc(C)cc(C)c1S(=O)(=O)c1ccc(Cl)cc1	none
COc1ccc(CCNC(=O)CNC(=O)c2ccc(Br)o2)cc1OC	none (no result: KCNQ2 pot)
CCOC(=O)c1sc(S(C)=O)c2c1CCc1conc1-2 (configuration not stated)	none
CC(NC(=O)Cc1ccc([N+](=O)[O-])cc1)c1ccc2c(c1)OCO2 (configuration not stated)	none (no result: KCNQ2 pot)
O=C(NC(=S)Nc1cccc(Cl)c1N1CCCCC1)c1cccs1	none
Nc1nc(COc2ccccc2C=O)nc(Nc2ccccc2)n1	none
